# Sm TGR block: blocks Schistosoma mansoni thioredoxin glutathione reductase; Potency, µM (highest dose often 114 µM), without a hit: at the highest dose activity change, negative = inhibition, hits mostly inhibitors; 360,000 tested, 3% active; purified TGR, DTNB reduction, TNB absorbance 405 nm; AID 485364; further: nearly all actives have a fitted effect of over 60% in size
#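 Kinetic colorimetric format: TGR-catalysed, NADPH-driven DTNB reduction monitored via TNB absorbance. Enzyme dispensed at 20 nM; compound exposure 15 min at room temperature before reaction start.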
# RE007 growth inh: less growth of the S. pombe RE007 Vpr strain | S. pombe RE007 Vpr strain, BacTiter-Glo ATP luminescence, 24 h | Potency, µM (titrated, usually from 92.2 µM), for the others: at the top dose activity change, negative = less growth, hits mostly inhibitors | 360,000 tested, 0.21% active; active means well fitted falling curve with a large enough effect; inconclusive means small, poorly fitted or top-dose-only effect; inactive means no such curve, though single readings can be large or run the other way; further: nearly all actives have a fitted effect of over 50% in size
#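 Fission yeast strain RE007, carrying one chromosomally integrated HIV-1 vpr copy, was seeded at OD 0.01 in PMG+AL medium with 23 nL pinned compound. After 24 h at 30 °C and 99% humidity, viability was read by BacTiter-Glo luminescence.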
# LmPK inhibitor: inhibitors of Leishmania mexicana pyruvate kinase; 290,000 tested, 0.37% active; Potency, µM (titrated, usually from 57.5 µM), for the others: at the top dose activity change, negative = inhibition, hits mostly inhibitors; purified LmPK, Kinase-Glo ATP luminescence, 1 h; Q27686; AID 1721
# Target sequence (Q27686 whole entry, looked up): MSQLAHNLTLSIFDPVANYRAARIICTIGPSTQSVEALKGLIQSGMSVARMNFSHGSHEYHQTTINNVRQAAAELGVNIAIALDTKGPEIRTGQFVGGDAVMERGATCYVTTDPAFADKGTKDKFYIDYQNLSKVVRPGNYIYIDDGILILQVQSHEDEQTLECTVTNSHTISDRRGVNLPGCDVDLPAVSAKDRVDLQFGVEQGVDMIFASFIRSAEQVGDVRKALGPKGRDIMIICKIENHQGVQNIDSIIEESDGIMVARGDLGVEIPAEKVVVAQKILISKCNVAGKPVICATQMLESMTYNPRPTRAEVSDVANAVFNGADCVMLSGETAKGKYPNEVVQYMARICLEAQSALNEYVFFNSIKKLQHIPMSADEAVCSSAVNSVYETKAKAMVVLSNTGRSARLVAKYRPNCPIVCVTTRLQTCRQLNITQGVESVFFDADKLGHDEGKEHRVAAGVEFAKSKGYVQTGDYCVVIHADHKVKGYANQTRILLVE
#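 0.1 nM LmPK, 0.5 mM PEP, 0.1 mM ADP; 50 mM imidazole pH 7.2, 7 mM MgCl2, 50 mM KCl; 1 h RT. Kinase-Glo luminescence readout, normalized to no-enzyme (full inhibition) and uninhibited wells.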
# TbPYK inhibitor: inhibitors of Trypanosoma brucei pyruvate kinase | Q57TT1 | TbPYK enzyme, Kinase-Glo Plus ATP luminescence, 45 min | Potency, µM (highest dose often 76.8 µM), inactives show at the top dose activity, negative = inhibition, actives largely listed as inhibitors | 410,000 tested, 0.12% active | AID 624173; further: nearly all actives have a fitted effect of over 50% in size
#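 Luminescence from Kinase-Glo Plus, added after a 45-minute room-temperature reaction, served as the end-point read-out. The enzyme and substrate were preincubated with compound before ADP (130 uM final) initiated turnover. Concentration-effect curves came from normalized qHTS data.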
# The depositor's hits bear a star; ? = inconclusive; nt = not tested or not shown; [ ] = another dose, or the depositor's remark. A selection: hits, their analogues and other compounds. The true share with any hit is near 3%. Unless noted, the call rests on the fitted dose curve; in most records, active means well fitted curve in the direction sought with a large enough effect; inconclusive means small, poorly fitted or top-dose-only effect, or another doubt; inactive means no such curve, though single readings can be large; an effect the other way counts as inactive or inconclusive. On the % scale 0 is the no-effect control and ±100 the full control effect; potency means the concentration at half of the fitted maximal effect.
SMILES,Sm TGR block,RE007 growth inh,LmPK inhibitor,TbPYK inhibitor
CCCCC(=O)OC1CCC2C3CCc4cc(O)ccc4C3CC[C@]12C (some centres not stated),nt,nt,nt,4.3%
O=C(COc1ccccc1)NC1C(=O)N2C(C(=O)O)=C(Cl)CSC12 (configuration not stated),?,3.8%,15.0%,-10.9%
O=[N+]([O-])c1cccc(N=NN(CCO)c2cccc([N+](=O)[O-])c2)c1,-4.7%,-13.9%,1.9%,0.4%
COc1ccc(C2CC(c3ccco3)n3ncnc3N2)cc1 (configuration not stated),-1.8%,5.4%,3.6%,-13.4%
Cc1ccccc1OCC(=O)NN1C(=O)C2C3C=CC(O3)C2C1=O (configuration not stated),20µM*,-1.4%,1.5%,-15.9%
OC[C@@H]1O[C@](CO)(O[C@H]2O[C@H](CO)[C@@H](O)[C@H](O)[C@H]2O)[C@H](O)[C@H]1O,nt,nt,nt,1.1%
O=C1NC(=S)NC(=O)C1=Cc1c(Cl)cccc1Cl,nt,-9.6%,nt,-18.6%
CCOc1cc2[nH]c(=S)n(CCCN(CC)CC)c(=O)c2cc1OCC,6.31µM*,-14.7%,-6.2%,-5.4%
S=c1[nH]nc(COc2ccccc2)n1/N=C/C=C/c1ccco1,12.6µM*,20.0%,0.6%,?
COc1cc(NC(=S)Nc2cccnc2)cc(OC)c1OC,31.6µM*,-11.2%,-2.9%,-3.5%
CC(C)CNC(=S)NC(=O)c1ccc(F)cc1,31.6µM*,-28.9%,-6.7%,-7.6%
CCOc1cc(/C=N/Nc2ncnc(Cl)c2N)ccc1O,-26.4%,nt,-11.6%,-15.8%
CCOc1ccc(C(=O)NN2C(=O)C3C4C=CC(O4)C3C2=O)cc1 (configuration not stated),22.4µM*,-3.5%,-2.0%,2.6%
CC(=O)CSc1nc2c(c(=O)[nH]c(=O)n2C)n1Cc1cccc(Br)c1,56.2µM*,-1.8%,-4.6%,-27.7%
CC(C)NC(=O)N1CC2(CCN(C(=O)c3cc(C(F)(F)F)cc(C(F)(F)F)c3)CC2)C1,nt,nt,nt,-2.9%
Cn1c(=O)[nH]c(=O)c2c1nc([N+](=O)[O-])n2Cc1ccccc1,1.78µM*,5.7%,-4.2%,-2.3%
Cc1ccc(CCC(=O)Nc2ccc(S(N)(=O)=O)cc2)o1,14.1µM*,4.5%,-6.7%,-26.4%
CCCOc1ccc(N2C(=O)CC(N3CCC(c4nncn4CC)CC3)C2=O)cc1 (configuration not stated),?,12.6µM*,1.9%,4.8%
c1coc(-c2ccc3ncnc(NCc4cccs4)c3c2)c1,31.6µM*,nt,nt,nt
O=C(Nc1c(F)cc(F)cc1Br)c1ccco1,44.7µM*,-0.8%,1.2%,-2.5%
O=c1ccn([C@@H]2O[C@H](CNS(=O)(=O)C3CC3)[C@@H](O)[C@H]2O)c(=O)[nH]1,nt,-15.0%,nt,5.2%
COc1ccc(-n2c(-c3ccc(C)cc3)n[nH]c2=S)cc1,-7.2%,21.5%,?,?
Cc1cc(Br)cc2c1N(Cc1ccccc1OC(C)C)C(=O)C2=O,-1.3%,nt,nt,3.1%
CCN(CC)C(=O)c1sc2c(c1C)c(=O)n(-c1ccccc1)c(=O)n2Cc1c(C)cc(C)cc1C,-5.2%,nt,nt,0.1%
O=C(Nc1ccc2c(c1)CN(Cc1ccccc1O)CC2)C1CCCO1 (configuration not stated),-13.8%,6.2%,0.2%,3.8%
SMILES,Sm TGR block,RE007 growth inh,LmPK inhibitor,TbPYK inhibitor
CCOC(=O)c1cc(-c2ccccc2)n(CCC(=O)O)c1C,3.1%,-8.3%,5.5%,-0.1%
CCOC(=O)COn1c(=O)c(-c2ccc(Br)cc2)[n+]([O-])c2ccccc21,-14.7%,1.0%,3.9%,0.4%
O=[N+]([O-])c1ccc(COc2cccc(CNc3ccc(F)cc3)c2)cc1,-3.6%,-10.8%,-1.1%,-4.0%
Cc1cccc(-n2c(-c3csc(C(C)C)c3)n[nH]c2=S)c1,7.8%,3.2%,10µM*,?
Cc1ccc(OCC(=O)N/N=C/C=C/c2ccco2)cc1C,50.1µM*,-9.7%,-2.1%,7.0%
COC(=O)c1c(NC(=O)CN2C(=O)NC3(CCC(C)CC3)C2=O)sc2c1CCC2 (configuration not stated),-5.4%,8.5%,nt,3.0%
CCOC(=O)C1CCCN(C2CC(=O)N(c3ccc(C)c(C)c3)C2=O)C1 (configuration not stated),44.7µM*,28.2µM*,3.2%,-6.7%
S=C(Nc1ccc(N2CCOCC2)cc1)Nc1ccc2snnc2c1,35.5µM*,-0.6%,5.8%,-1.3%
Cc1ccc(C)c(-n2c(Cc3cccs3)n[nH]c2=S)c1,1.2%,-6.9%,10µM*,?
S=c1[nH]nc(-c2cc(-c3ccco3)[nH]n2)n1-c1cccc2ccccc12,11.2µM*,-4.6%,7.94µM*,?
O=C(/C=C/c1ccc(Cl)cc1)N(Cc1ccccc1)C1CCS(=O)(=O)C1 (configuration not stated),-10.5%,23.7%,-1.4%,-6.6%
CC(C)N(CC#CC(O)(c1ccccc1)c1ccccc1)CCO,-30.5%,-8.4%,0.1%,-9.3%
COc1cccc(CCNC(=O)c2cnc3sc(N4CCCC4)nn3c2=O)c1,0.9%,nt,nt,1.1%
O=C(CSc1nnc(-c2ccc(O)cc2)n1Cc1ccco1)c1cccs1,25.1µM*,1.1%,3.1%,-2.5%
COc1ccc(-c2ccc(SC)nn2)cc1,6.9%,?,14.1µM*,?
CC(Cc1ccc2c(c1)OCO2)NO (configuration not stated),nt,nt,nt,8.6%[157 µM]
Cn1cc(S(=O)(=O)N2CCCCCC2)cc1C(=O)NCc1ccc(Cl)cc1,-6.6%,nt,nt,5.6%
Cc1cc2nc(-c3cccnc3SCC(=O)NC(C)C)[nH]c2cc1C,-12.9%,-9.5%,?,-7.5%
Cc1cccc(NC(=O)Cn2nc(-c3ccco3)ccc2=O)c1C,31.6µM*,26.2%,0.0%,-8.4%
C#CCOCCOCCOCCNc1nc(N2CCN(C(=O)CCCCCCCCCCNC(=O)[C@H]([C@@H](C)CC)n3cc(CCCCN=C(N)N)nn3)CC2)nc(N2CCN(C(=O)CCCCCCCCCCNC(=O)[C@H](CCCCN)n3cc(C)nn3)CC2)n1,39.8µM*,-0.5%,nt,3.8%
CC(C)(O)C#Cc1ccc(C(=O)N2CCCC(CNS(=O)(=O)c3cccs3)C2)o1 (configuration not stated),11.2µM*,15.2%,7.1%,-11.3%
Cc1ccccc1OCc1ccc(-c2nc(C#N)c(N3CCN(c4ccccc4)CC3)o2)o1,-2.2%,nt,nt,-4.7%
NC1=C(Cl)C(=O)c2ccccc2C1=O,nt,25.1µM*,nt,-31.5%
CC(C)Cn1c([N+](=O)[O-])nc2c1c(=O)[nH]c(=O)n2C,22.4µM*,2.3%,0.4%,0.1%
Cc1c(C(c2ccc(O)cc2)c2c(C)n(C)n(-c3ccccc3)c2=O)c(=O)n(-c2ccccc2)n1C,-11.1%,-0.2%,7.8%[11.5 µM],-24.7%
O=C(NC1(C(F)(F)F)Oc2ccccc2O1)N1CCC2(CC1)OCCO2,17.8µM*,3.3%,7.8%,-12.1%
CC1(C)CC(=O)C(N=Nc2cc(S(=O)(=O)N3CCOCC3)ccc2Cl)=C(O)C1,10µM*,16.7%,9.2%,5.5%
Cc1ccc(OCCCCn2nnc3sc4c(c3c2=O)CCC(C)C4)cc1 (configuration not stated),-9.9%,nt,nt,-3.1%
CSc1ccccc1OCc1cc(C(=O)N2CCN(c3ncccn3)CC2)no1,39.8µM*,-0.5%,-0.8%,-2.4%
Cc1cccnc1C(c1ccc(F)cc1)N(C)C(=O)C1CCN(CCOc2ccc(Cl)cc2Cl)CC1 (configuration not stated),nt,0.8%,nt,-4.2%
